# Screening data as filed in PubChem BioAssay.
# HDAC3 inhib – blocks human histone deacetylase 3; O15379; recombinant HDAC3, fluorogenic peptide/trypsin coupled, fluorescence; inhibition, % at 8.3 µM; 320,000 tested, 0.15% active; AID 2718; in the data active = inhibition above about 26%, passing the limit was not always enough
# PvdQ inh – blocks Pseudomonas aeruginosa PvdQ acylase activity | inhibition, % at 10 µM | AID 488965 | 340,000 tested, 0.063% active | purified PvdQ acylase, fluorescence plate reader; in the data active = inhibition above about 30%, passing the limit was not always enough;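 note: 0% = vehicle neutral wells and 100% = reference inhibitor wells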
# SUMO Mot1 rescue – inhibitors of SUMOylation pathway: yeast Mot1-301 growth rescue | 320,000 tested, 1% active | AID 2716 | S. cerevisiae Mot1-301 growth rescue, ATP luminescence, 38.5C; percent above DMSO median, 100 means doubled | growth rescue, % at 18.8 µM;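 active = every valid replicate shows activation above 250% relative to neutral control wells; inactive = the rest, any valid replicate at or below 250%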;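 note: OY570 slx delta 5 strain wells were the positive control but not used for scaling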
# PHOSPHO1 inh – blocks human PHOSPHO1 phosphatase activity; Q8TCT1; recombinant PHOSPHO1, absorbance phosphatase assay; inhibition, % at 13.3 µM; 290,000 tested, 1.1% active; in the data active = inhibition above about 60%
# GASC-1 inh – blocks human GASC-1 demethylase activity; Q9H3R0; GST-JMJD2C(1-420) H3K9me3 demethylation, DELFIA europium; inhibition, % at 2.35 µM; 330,000 tested, 0.069% active; AID 2099;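 active = more than half of a compound's replicate wells show inhibition beyond 50%, single wells judged on their own value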;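 note: signal counts dimethyl H3K9 product captured on neutravidin plate; 0% = median of DMSO wells and 100% = 0.3 times that DMSO median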
# Target sequence (Q9H3R0 1-420 limits assumed): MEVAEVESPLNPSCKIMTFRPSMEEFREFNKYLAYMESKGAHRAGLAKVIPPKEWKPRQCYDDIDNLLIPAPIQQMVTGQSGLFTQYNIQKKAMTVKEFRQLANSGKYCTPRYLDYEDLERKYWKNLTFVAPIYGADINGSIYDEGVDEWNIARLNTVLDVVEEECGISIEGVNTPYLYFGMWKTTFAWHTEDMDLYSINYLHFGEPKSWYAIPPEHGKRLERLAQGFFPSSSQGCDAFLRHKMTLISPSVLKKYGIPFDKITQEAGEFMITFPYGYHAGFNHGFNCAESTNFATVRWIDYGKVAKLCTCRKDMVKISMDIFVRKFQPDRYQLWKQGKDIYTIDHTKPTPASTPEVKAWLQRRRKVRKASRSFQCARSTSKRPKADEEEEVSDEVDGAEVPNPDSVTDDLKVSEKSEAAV
# p-CIP stab down – p/CIP protein destabilization. Q05BA5. F442A p/CIP-EGFP cells, EGFP fluorescence, 16 h. decrease of EGFP signal, % at 10 µM. 290,000 tested, 0.01% active;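 active = EGFP signal decrease of at least 30% at 10 µM or well 3 SD below plate mean, unless failing retest; inactive = the rest, including hits failing retest or dose response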
# The depositor's hits bear a star; · = not tested or not shown. Sampled rows, rich in hits. Any-hit rate of the full collection: about 2.2%.
SMILES,HDAC3 inhib,PvdQ inh,SUMO Mot1 rescue,PHOSPHO1 inh,GASC-1 inh,p-CIP stab down
Cc1cccc(Nc2ncnc3ccc(Br)cc23)c1,6.6,5.6,10.7,8.1,0.5,23.2
CCOC(=O)c1c(-c2cccs2)csc1NC(=O)c1ccco1,11.5,-5.5,73.4,6.3,0.0,-3.3
COc1ccc2nc(NC(=O)CSc3nnc(C)n3N)sc2c1,-0.1,-19.9,305.4*,21.0,10.1,0.0
C/C(=N/NC(=O)CSc1nc2ccccc2s1)c1ccncc1,-9.4,-11.2,-2.3,45.0,22.5,-4.6
Cc1cc(C)n2nc(CNS(=O)(=O)c3ccc(CC(C)C)cc3)nc2n1,1.2,-7.9,-6.3,38.6,5.6,-21.7
O=C(COC(=O)c1ccco1)NNC(=O)c1ccc(Cl)cc1,-13.9,-5.6,-23.1,·,81.2*,·
O=C1CCc2cc(S(=O)(=O)N3CCCC3C(=O)NC3CCCCCCC3)ccc2N1 (centres undefined),-6.5,-5.4,5.3,-11.5,-2.2,-3.1
COc1ccc(N2CCN(C3CCCN(C(=O)CSC)C3)CC2)cc1 (centres undefined),-7.8,-3.9,-1.5,8.5,-9.9,-0.8
CC(C)(C)C1CCc2c(sc(N)c2C(N)=O)C1 (centres undefined),2.3,-5.9,·,83.3*,5.3,-18.1
C=C(c1ccccc1Cl)[n+]1ccccc1,0.2,-21.0,-0.8,-7.8,-4.6,-12.9
COC(=O)c1c(NS(=O)(=O)Cc2ccccc2)sc2c1CCCC2,-4.4,-5.6,19.9,71.0*,32.9,-10.0
COc1cccc(N2CC(=O)N(c3cccc(OC)c3)CC2=O)c1,1.3,-0.4,8.1,60.0*,5.1,-4.3
CC(C)(C)c1[nH]nc2c1C(c1ccc(OC(=O)c3ccco3)cc1)C(C#N)=C(N)O2 (centres undefined),54.2*,-8.6,241.7,19.4,-5.7,-17.9
O=C(c1ccc2nccnc2c1)N1CCCC(N2CCN(c3ccc(F)cc3)CC2)C1 (centres undefined),1.5,-11.1,15.1,11.9,10.0,9.4
COc1ccc2cc(C(C)C(=O)Nc3cccc(S(=O)(=O)N(C)C)c3)ccc2c1 (centres undefined),1.8,-5.6,-23.2,-13.3,-12.7,4.9
Cc1ccc(-c2cc(C(F)F)n3ncc(C(=O)N4CCCCC4c4cccnc4)c3n2)cc1 (centres undefined),1.7,-5.5,547.8*,7.7,3.8,-23.8
CCOC(=O)c1c(S(=O)(=O)NCC2CCN(Cc3cccc(F)c3)CC2)c(C)n(C)c1C,-0.3,-21.1,-14.4,64.9*,7.3,1.2
COc1ccc(-c2n[nH]c(=S)o2)c(OC)c1,-22.0,-9.3,-14.9,102.7*,-6.3,2.7
Cc1cccc(OCc2nnc(SCC(=O)c3cccs3)n2C)c1C,-1.8,-5.3,-4.1,75.5*,-9.2,-14.9
Oc1c(Br)cc(Br)cc1CNc1cccc2cccnc12,-1.6,-3.4,1.8,24.1,4.8,-2.9
CCc1ccc(C(=O)CSc2ncn[nH]2)cc1,13.1,-18.2,44.5,88.5*,-8.2,-5.1
CC(OC(=O)Cc1n[nH]c(=O)c2ccccc12)C(=O)Nc1ccc(F)cc1 (centres undefined),1.6,-15.4,32.8,·,2.5,·
Cc1nn(-c2nnc(C)c(=O)[nH]2)c(C)c1SCC(=O)Nc1ccc(C(C)C)cc1,0.6,-24.3,-12.4,61.9*,-10.5,4.8
Cc1ccc(N2C(=O)CCC2=O)c(C)c1,-2.4,-9.5,-6.0,·,1.2,·
[O-]/C(=C(\C(=S)Nc1cccc2ccccc12)[n+]1ccccc1)c1ccc2c(c1)OCCO2,0.1,-6.8,-5.9,84.8*,-0.1,0.7
SMILES,HDAC3 inhib,PvdQ inh,SUMO Mot1 rescue,PHOSPHO1 inh,GASC-1 inh,p-CIP stab down
O=[N+]([O-])c1ccc2nc[nH]c2c1,·,9.8,·,·,·,·
O=S(=O)(Nc1ccc(S(=O)(=O)Nc2nccs2)cc1)c1ccc(Br)cc1,43.1*,-8.3,-5.0,7.7,-14.1,-1.4
COc1ccc(S(=O)(=O)N(C)C[C@H]2Oc3c(NC(=O)Nc4ccc(C(F)(F)F)cc4)cccc3C(=O)N([C@H](C)CO)C[C@@H]2C)cc1,32.3*,-7.9,-9.9,·,-20.1,·
NS(=O)(=O)c1ccc(CCNc2nc3c(-c4cccc(F)c4)nnn3c3ccccc23)cc1,-21.6,-31.5,546.2*,11.1,10.1,12.1
COC(=O)c1ccc(CN2C(=O)NC3(CCCCC3C)C2=O)o1 (centres undefined),-3.3,-7.9,168.4,69.9*,-25.6,2.9
CNc1ccccc1,9.3,-5.2,9.3,·,2.6,·
Cc1cc(NC(=O)CN(C)S(=O)(=O)c2cccc(Cl)c2)no1,3.8,-12.8,10.2,47.9,10.4,-9.4
COc1ccccc1C(=O)NC(=O)COC(=O)CNC(=O)c1ccccc1,-0.7,-18.2,·,·,0.2,·
COC(=O)c1c(NC(=O)CN2C(=O)NC3(CCc4ccccc4C3)C2=O)sc2c1CCCCC2 (centres undefined),3.4,0.8,3.2,-5.0,-4.2,-7.4
C/C=C/C=C/C(=O)N1CC2(CC(c3cccc(NC(=O)CCCCC)c3)=NO2)C[C@H]1C(N)=O (some centres undefined),60.8*,-10.7,6.5,22.1,-23.9,5.5
Cc1ccc(C2=NN(CC(=O)NCCC(C)C)C(=O)CC2)cc1,8.3,-17.4,-10.3,46.3,1.0,7.2
COc1ccc(C(=O)C(CN2CCOCC2)c2ccccc2)cc1 (centres undefined),6.7,19.3,314.4,0.2,-4.0,-1.3
CCOC(=O)c1c(NC(=O)c2ccccc2Br)sc2c1CCc1ccccc1-2,-0.3,-4.6,-19.0,70.8*,-1.5,-9.1
COc1ccc(C(=O)NC(C)c2nnc(SCc3ccc(Cl)c(Cl)c3)n2C)cc1 (centres undefined),10.1,-0.1,3.0,81.7*,0.5,-10.7
CCN1CCc2c(sc(NC(=S)NC(=O)c3ccc(Cl)cc3)c2C(N)=O)C1,9.7,9.5,5.7,66.8*,8.0,-105.0
O=C(Nc1nncs1)c1cc(S(=O)(=O)N2CCOCC2)ccc1Cl,-3.8,-10.4,-3.2,31.9,9.0,-11.1
COc1ccccc1N1CCN(C(=O)CNC(=O)c2cn(-c3ccccc3OC)c(=O)c3ccccc23)CC1,-3.1,-7.7,-17.6,28.0,118.8,6.2
O=C(O)c1ccc(/C=N/Nc2ccc(Cl)nn2)cc1,7.3,-9.9,-5.1,34.6,-4.1,3.4
COc1cccc(CNC(=O)Cn2cccc2C(=O)c2ccccc2C)c1,2.3,-15.9,3.4,64.0*,4.5,4.0
COc1ccc(C(=O)N2CCN(c3ncccn3)CC2)cc1[N+](=O)[O-],4.4,15.0,202.9,24.1,-4.6,6.1
Nn1c(-c2cccc(Br)c2)n[nH]c1=S,0.4,-5.4,·,95.5*,1.2,-2.7
COc1ccc(Cl)cc1NC(=O)CN(C)CC(=O)Nc1c(C)n(C)n(-c2ccccc2)c1=O,0.6,14.1,280.8*,·,2.6,·
COc1ccc(C2NC(=S)N3C(c4ccc(OC)cc4)NC(=S)N23)cc1 (centres undefined),12.1,-11.4,7.3,97.5*,4.1,-3.2
Cc1csc(SCC(=O)c2ccc(S(=O)(=O)N3CCOCC3)cc2)n1,-0.6,2.7,-23.9,77.8*,5.7,8.5
